# Test results from PubChem BioAssay (Tox21).
# Results filed as inconclusive are left out. A call without a number means that no potency is given here. The source holds several records for some structures; these can differ, active in one and inactive in another. Activity calls are given as the source filed them. Unless noted, calls come from the whole dose curve; as a rule, active = well fitted curve in the direction sought with a large enough effect in the repeat runs; inconclusive = weak or mixed curves; inactive = no such curve, though single readings can be large; an effect the other way counts as inactive or inconclusive.
# Tests used:
# [1] = qHTS assay to identify small molecule agonists of the hypoxia (HIF-1) signaling pathway - cell viability counter screen (AID 1224844; calls by dose curve; note: nearly all actives have a fitted effect of over 50% in size; note: potency is the fitted concentration of half-maximal effect)
# In short: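 Viability counter screen: HRE-bla ME-180 cells plated 5 hrs before compound addition, treated 17 hrs at 37C and 5% CO2, then CellTiter-Glo added after the FRET reporter read; luminescence after 30 min.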
# [2] = qHTS assay to identify small molecule antagonists of the estrogen related receptor (ERR) signaling pathway from Tox21 library (AID 1224848); note: nearly all actives have a fitted effect of over 50% in size; note: potency is the fitted concentration of half-maximal effect
# In short: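 Compounds dissolved in DMSO are pin-transferred onto ERR reporter cells (2,000 per well) that have settled for 6 h at 37 C. Plates then incubate 18 h at 37 C before ONE-Glo luciferase reagent and a luminescence read 30 min later.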
# [3] = qHTS assay to identify small molecule agonists of the estrogen related receptor (ERR) signaling pathway from Tox21 library (AID 1224849; calls by dose curve; note: nearly all actives have a fitted effect of over 15% in size); conditions: ERR reporter cell line, ONE-Glo luciferase, 18 h; at 92.4 µM (top of the series) unless noted
# In short: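 Quantitative HTS in agonist format: NTP ERR cell line, compounds transferred in DMSO after 6 h plating, 18 h incubation at 37 C, ONE-Glo luminescence endpoint.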
# [4] = A CellTox Green Cytotoxicity Assay to monitor cytotoxicity in HEK293 cells - 0 hour (AID 1224869); note: nearly all actives have a fitted effect of over 50% in size; note: potency is the fitted concentration of half-maximal effect
# In short: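 Dead-cell fluorescence measured kinetically: asymmetric cyanine dye, HEK293, 600 cells/well, 5 h settle, 23 nL cpd/DMSO, 37 C, reads 0–40 h every 8 h.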
# [5] = qHTS assay to identify small molecule agonists of H2AX (AID 1224845; active = well fitted activation curve with a large enough effect in the signal ratio in the repeat runs, not every such curve was filed as active; the % refers to the signal ratio; note: potency is the fitted concentration of half-maximal effect)
# In short: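 Wild-type CHO-K1 cells, plated overnight, exposed 3hr at 37C to 15 concentrations (0.76% DMSO final). Lysed, then HTRF anti-pH2AX (S139) cryptate and anti-H2AX-d2 antibodies, 24 hr room temperature; 665/620 nm emission read.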
# [6] = qHTS RealTime-Glo MT Cell Viability Assay in HepG2 cells - 40 hour (AID 1224870); note: nearly all actives have a fitted effect of over 50% in size; note: potency is the fitted concentration of half-maximal effect
# In short: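 HepG2 cells (600/well) mixed with RealTime-Glo MT reagent, settled 5 h at 37 C/5% CO2 before compound addition. Nonlytic NanoLuc luminescence from viable-cell prosubstrate reduction read repeatedly during 40 h treatment at 37 C.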
# [7] = qHTS RealTime-Glo MT Cell Viability Assay in HepG2 cells - 24 hour (AID 1224867); note: nearly all actives have a fitted effect of over 50% in size; note: potency is the fitted concentration of half-maximal effect
# In short: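 Cell number in HepG2 cultures estimated from NanoLuc luminescence generated by metabolic reduction of a prosubstrate by living cells. The homogeneous, nonlytic format allowed repeated reads at 0, 8, 16, 24, 32 and 40 h of compound exposure.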
# [8] = qHTS RealTime-Glo MT Cell Viability Assay in HEK293 cells - 32 hour (AID 1224868); note: nearly all actives have a fitted effect of over 50% in size; note: potency is the fitted concentration of half-maximal effect
# In short: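 Homogeneous bioluminescent viability format in HEK293 cells (600 cells/well). Following 5 h at 37 C/5% CO2, 23 nL compound was pintooled; the signal was measured repeatedly during 40 h incubation.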
# [9] = qHTS assay to identify small molecule agonists of H2AX - cell viability counter screen (AID 1224847; calls by dose curve; note: nearly all actives have a fitted effect of over 30% in size; note: potency is the fitted concentration of half-maximal effect)
# In short: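 Counter-screen for viability: CellTiter-Glo ATP luminescence read after 3 h compound treatment (15-point titration, 0.76% DMSO final) of CHO-K1 cells at 37C, with 30 min room-temperature reagent incubation.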
# [10] = qHTS assay to identify small molecule agonists of the hypoxia (HIF-1) signaling pathway (AID 1224846; active = well fitted activation curve with a large enough effect in the signal ratio in the repeat runs, not every such curve was filed as active; the % refers to the signal ratio)
# In short: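 Agonist mode reporter screen. ME-180 cells stably expressing bla under HRE control received test compounds in DMSO for 17 hrs (37C, 5% CO2), and beta-lactamase activity was then detected with the CCF4-AM FRET substrate.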
structure (smiles),measurement,setting,value
CS(=O)(=O)CCNCc1ccc(-c2ccc3ncnc(Nc4ccc(OCc5cccc(F)c5)c(Cl)c4)c3c2)o1,Potency,[1],10.7 µM (active)
same,Potency,[2],9.44 µM (active)
same,"activity change, positive = activation",[3],-48.5% [at 42.5 µM] (inactive)
same,Potency,[4],inactive
O=C(NOCC1CC1)c1ccc(F)c(F)c1Nc1ccc(I)cc1Cl,Potency,[5],inactive
same,Potency,[2],11.9 µM (active)
same,"activity change, positive = activation",[3],-59% [at 42.5 µM] (inactive)
same,Potency,[4],inactive
same,Potency,[6],0.535 µM (active)
CCc1oc2ccccc2c1C(=O)c1cc(Br)c(O)c(Br)c1,Potency,[1],inactive
same,Potency,[7],inactive
same,Potency,[4],inactive
same,Potency,[6],inactive
CC[C@H](c1ccc(O)cc1)[C@@H](CC)c1ccc(O)cc1,Potency,[1],54.9 µM (active) and inactive
same,Potency,[7],inactive
same,Potency,[8],27.5 µM (active)
same,Potency,[4],inactive
same,Potency,[6],inactive
Nc1ccc2c3c(cccc13)-c1ccccc1-2,Potency,[5],inactive
same,Potency,[9],inactive
same,Potency,[7],inactive
same,Potency,[8],24.8 µM (active)
same,Potency,[4],22.1 µM (active)
same,Potency,[6],inactive
CO[Si](CCCNc1ccccc1)(OC)OC,Potency,[1],inactive
same,Potency,[7],inactive
same,Potency,[8],inactive
same,Potency,[4],inactive
same,Potency,[6],inactive
Cc1ccc(-n2nc(C(C)(C)C)cc2NC(=O)Nc2ccc(OCCN3CCOCC3)c3ccccc23)cc1,Potency,[5],49.2 µM (active)
same,Potency,[10],inactive
same,"activity change, positive = activation",[3],-18.8% [at 42.5 µM] (inactive)
same,Potency,[7],inactive
same,Potency,[4],inactive
same,Potency,[6],inactive
CCN(Cc1cccnc1)C(=O)c1cccc(Cl)c1[C@]1(C)C(=O)N(Cc2ccc(OC)cc2OC)c2ccc(Cl)cc21,Potency,[5],inactive
same,Potency,[9],inactive
same,Potency,[8],20.4 µM (active)
same,Potency,[4],inactive
CCN(CC)CCNC(=O)c1c(C)[nH]c(/C=C2\C(=O)Nc3ccc(F)cc32)c1C,Potency,[1],9.52 µM (active)
same,Potency,[7],21.3 µM (active)
same,Potency,[8],10.7 µM (active)
same,Potency,[6],15.1 µM (active)
C=CC(=O)OCC(CO)(COCC(COC(=O)C=C)(COC(=O)C=C)COC(=O)C=C)COC(=O)C=C,Potency,[1],2.16 µM (active)
same,Potency,[7],4.31 µM (active)
same,Potency,[4],inactive
same,Potency,[6],4.31 µM (active)
COc1ccc(C(=O)/C(Br)=C\C(=O)O)cc1,Potency,[10],inactive
same,Potency,[2],inactive
same,Potency,[8],38.9 µM (active)
same,Potency,[4],inactive
O=C(N/N=C/c1ccccc1O)c1ccncc1,Potency,[9],inactive
same,Potency,[2],11.9 µM (active)
same,"activity change, positive = activation",[3],-42.8% [at 42.5 µM] (inactive)
same,Potency,[7],inactive
same,Potency,[4],inactive
same,Potency,[6],inactive
CCCCN1C(=O)[C@@H]([C@H](O)C2CCCCC2)NC(=O)C12CCN(Cc1ccc(Oc3ccc(C(=O)O)cc3)cc1)CC2,Potency,[9],inactive
same,"activity change, positive = activation",[3],-19.3% (inactive)
same,Potency,[7],inactive
same,Potency,[8],inactive
same,Potency,[4],inactive
same,Potency,[6],inactive
S=c1[nH]c2ccccc2s1,Potency,[10],inactive
same,Potency,[9],inactive
same,Potency,[2],54.5 µM (active)
same,"activity change, positive = activation",[3],-59.1% (inactive)
same,Potency,[7],inactive
same,Potency,[8],inactive
same,Potency,[4],inactive
same,Potency,[6],inactive
O=c1cc(-c2ccc(O)cc2)oc2cc(O)cc(O)c12,Potency,[7],inactive
same,Potency,[4],inactive
same,Potency,[6],inactive
Nc1ccccc1O,"activity change, positive = activation",[3],-27.3% (inactive)
same,Potency,[7],inactive
same,Potency,[4],inactive
same,Potency,[6],inactive
O=C(Nc1ccc(Oc2ccc(Cl)cc2)c(Cl)c1)c1cc(I)cc(I)c1O,"activity change, positive = activation",[3],-35.9% [at 42.5 µM] (inactive)
same,Potency,[7],inactive
same,Potency,[8],inactive
same,Potency,[4],inactive
same,Potency,[6],inactive
COc1ccc(CN2CCN(C(c3ccc(F)cc3)c3ccc(F)cc3)CC2)c(OC)c1OC,Potency,[2],13.3 µM (active)
same,"activity change, positive = activation",[3],-66.6% [at 42.5 µM] (inactive)
same,Potency,[8],16.9 µM (active)
same,Potency,[4],inactive
O=C(c1ccc(F)cc1)C1CCN(CCn2c(=O)[nH]c3ccccc3c2=O)CC1,Potency,[9],inactive
same,"activity change, positive = activation",[3],-25.2% [at 42.5 µM] (inactive)
same,Potency,[7],inactive
same,Potency,[8],9.52 µM (active)
same,Potency,[4],inactive
same,Potency,[6],inactive
Oc1cccc2cc3cccc(O)c3c(O)c12,Potency,[7],inactive
same,Potency,[8],inactive
same,Potency,[4],inactive
same,Potency,[6],inactive
CCOC(=O)c1nc(C(Cl)(Cl)Cl)n(-c2ccc(Cl)cc2Cl)n1,Potency,[10],inactive
same,Potency,[2],61.1 µM (active)
same,"activity change, positive = activation",[3],-43.4% (inactive)
same,Potency,[8],inactive
same,Potency,[4],inactive
same,Potency,[6],inactive
CCC(Cl)C(Cl)C(Cl)CC(Cl)C(Cl)C(C)Cl (stereo unspecified),Potency,[7],inactive
same,Potency,[8],inactive
same,Potency,[4],inactive
same,Potency,[6],inactive
CCCCN(CCCC)c1ccc(C(=O)c2ccccc2C(=O)O)c(O)c1,Potency,[2],55 µM (active)
same,"activity change, positive = activation",[3],-39.4% (inactive)
same,Potency,[7],inactive
same,Potency,[8],inactive
same,Potency,[4],inactive
same,Potency,[6],inactive
Fc1ccc(C(c2ccc(F)cc2)N2CCN(C/C=C/c3ccccc3)CC2)cc1,Potency,[2],23.7 µM (active)
same,"activity change, positive = activation",[3],-51.3% [at 42.5 µM] (inactive)
same,Potency,[8],21.3 µM (active)
same,Potency,[4],inactive
same,Potency,[6],inactive
O=C1c2c(O)ccc(Nc3ccc(CCO)cc3)c2C(=O)c2c([N+](=O)[O-])ccc(O)c21,Potency,[8],inactive
same,Potency,[4],inactive
same,Potency,[6],inactive
ON=C1CCCC1,Potency,[10],inactive
same,Potency,[2],39.9 µM (active)
same,"activity change, positive = activation",[3],-71.1% (inactive)
same,Potency,[7],inactive
same,Potency,[8],25.4 µM (active)
same,Potency,[4],inactive
same,Potency,[6],inactive
CC(=O)S[C@@H]1CC2=CC(=O)CC[C@]2(C)[C@H]2CC[C@@]3(C)[C@@H](CC[C@@]34CCC(=O)O4)[C@H]12,Potency,[10],inactive
same,Potency,[4],inactive
same,Potency,[6],inactive
O=Cc1cc(O)ccc1Br,Potency,[5],inactive
same,Potency,[7],inactive
same,Potency,[4],inactive
same,Potency,[6],inactive
CCCCCCCCCCn1cc[n+](CCCCCCCCCC)c1C,Potency,[9],10.1 µM (active)
same,Potency,[2],2.17 µM (active)
same,"activity change, positive = activation",[3],-74.4% (inactive)
same,Potency,[7],19.5 µM (active)
same,Potency,[8],1.38 µM (active)
same,Potency,[4],inactive
same,Potency,[6],19.5 µM (active)
O=C(Nc1cccc(Cl)c1)OCC#CCCl,Potency,[9],inactive
same,Potency,[2],30.6 µM (active)
same,"activity change, positive = activation",[3],-74.2% (inactive)
same,Potency,[7],49 µM (active)
same,Potency,[8],49 µM (active)
same,Potency,[4],inactive
same,Potency,[6],49 µM (active)
C/C(=C(/OCCOc1ccc(Cl)cc1)c1ccc(Cl)cc1Cl)n1ccnc1,Potency,[9],inactive
same,Potency,[7],inactive
same,Potency,[4],inactive
same,Potency,[6],inactive
CCCCC(CC)COC(=O)c1ccccc1C(=O)O (stereo unspecified),Potency,[9],inactive
same,"activity change, positive = activation",[3],-12.5% (inactive)
same,Potency,[7],inactive
same,Potency,[4],inactive
same,Potency,[6],inactive
CN1CCN(CCC(=O)N2c3ccccc3Sc3ccc(C(F)(F)F)cc32)CC1,"activity change, positive = activation",[3],-67.1% [at 42.5 µM] (inactive)
same,Potency,[7],23.9 µM (active)
same,Potency,[4],inactive
